# System: NCI-H1688
# Assay: inhibition of cell viability relative to untreated control (fraction); higher = stronger growth inhibition, active = 0.5 or more
# Details: 30 µM; 24 h
# How it was run: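 Compounds from a natural compound library (TargetMol) were tested at 30 µM on NCI-H1688 small cell lung cancer cells for 24 h at 37°C under 5% CO2. Cell Counting Kit-8 absorbance at 450 nm, read in triplicate, gave the viability. The values express inhibition of cell viability as a fraction relative to untreated cells.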
row,SMILES,inhibition of cell viability
1,CC(C)=CCC[C@](C)(O[C@@H]1O[C@H](CO)[C@@H](O)[C@H](O)[C@H]1O)[C@H]1CC[C@]2(C)[C@@H]1[C@H](O)C[C@@H]1[C@@]3(C)CC[C@H](O[C@@H]4O[C@H](CO)[C@@H](O)[C@H](O)[C@H]4O[C@@H]4O[C@H](CO)[C@@H](O)[C@H](O)[C@H]4O)C(C)(C)[C@@H]3CC[C@]12C [Ginsenoside Rd],0.03 (inactive)
2,O=c1ccc2cc3ccoc3cc2o1 [Psoralen],-0.0315 (inactive)
3,OC[C@@H](O)[C@H](O)[C@@H](O)CO [Xylitol],0.015 (inactive)
4,CC[C@H]1OC(=O)[C@H](C)[C@@H](O[C@H]2C[C@@](C)(OC)[C@@H](O)[C@H](C)O2)[C@H](C)[C@@H](O[C@@H]2O[C@H](C)C[C@H](N(C)C)[C@H]2O)[C@](C)(O)C[C@@H](C)CN(C)[C@H](C)[C@@H](O)[C@]1(C)O [Azithromycin dihydrate],0.037 (inactive)
5,O=C1c2c(O)cc(O)cc2OC(c2ccc(O)c(O)c2)C1O (centres undefined) [Taxifolin (Dihydroquercetin)],0.086 (inactive)
6,O=c1c(O)c(-c2ccc(O)c(O)c2)oc2cc(O)ccc12 [Fisetin],0.0255 (inactive)
7,O=C(/C=C/c1ccc(O)c2oc(-c3ccc(O)c(O)c3)cc12)O[C@H](Cc1ccc(O)c(O)c1)C(=O)O [Salvianolic Acid C],0.0822 (inactive)
8,CC1=CC(=O)c2ccccc2C1=O [Menadione],0.979 (active)
9,O=C(O)c1cc(O)c2c(c1)[C@@H]([C@H]1c3cc(C(=O)O)cc(O)c3C(=O)c3c(O[C@@H]4O[C@H](CO)[C@@H](O)[C@H](O)[C@H]4O)cccc31)c1cccc(O[C@@H]3O[C@H](CO)[C@@H](O)[C@H](O)[C@H]3O)c1C2=O [Sennoside B],-0.103 (inactive)
